Test results taken from PubChem BioAssay AID1159580 (chemical genetic matrix, 2015).
Several values for one entry are separate records, joined by “and”; a condition that tells them apart may be missing. Identical values can stand only once. The whole screen tested about 5,500 compounds, of which about 2,000 (36%) were called active. About 18% were inconclusive and are not listed. Cut-off read from the data, not from the text of the source: active = normalized growth mostly below about 0.91 (no sharp cut-off); inconclusive = no clear call, values can overlap the other calls; inactive = mostly above about 0.92. This is one part of the list. Some compounds were tested as several samples or in several runs, with calls that do not always agree.

Test: chemical genetic growth profiling, strain panel (AID 1159580);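 note: tested at 20 µM; growth read once vehicle control cultures reached saturation at 30 °C; 1 = growth at the plate median or of vehicle wells; lower values mean less growth of the strain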
Details: S. cerevisiae deletion strains, growth OD

## CC(C)COCC(CN(Cc1ccccc1)c1ccccc1)N1CCCC1 (stereo not given)
Locus YAL013W, strain DEP1, stronger effect = lower value
  normalized growth: 0.871 (active)
Locus YAL021C, strain ccr4, stronger effect = lower value
  normalized growth: 0.962 (inactive)
Locus YAL026C, strain drs2, stronger effect = lower value
  normalized growth: 1.01 (inactive)
Locus YAL030W, strain snc1, stronger effect = lower value
  normalized growth: 1.03 (inactive)
Locus YAL040C, strain CLN3, stronger effect = lower value
  normalized growth: 1.09 (inactive)
Locus YBL061C, strain skt5, stronger effect = lower value
  normalized growth: 1.04 (inactive)
Locus YBR009C, strain hhf1, stronger effect = lower value
  normalized growth: 1 (inactive)
Locus YBR021W, strain FUR4, stronger effect = lower value
  normalized growth: 0.594 (active)
Locus YBR023C, strain chs3, stronger effect = lower value
  normalized growth: 1.02 (inactive)
Locus YBR171W, strain sec66, stronger effect = lower value
  normalized growth: 1.06 (inactive)
Locus YBR229C, strain ROT2, stronger effect = lower value
  normalized growth: 0.953 (inactive)
Locus YBR231C, strain swc5, stronger effect = lower value
  normalized growth: 1.01 (inactive)
Locus YBR279W, strain paf1, stronger effect = lower value
  normalized growth: 1.04 (inactive)
Locus YCL011C, strain gbp2, stronger effect = lower value
  normalized growth: 1.02 (inactive)
Locus YCL016C, strain dcc1, stronger effect = lower value
  normalized growth: 1.02 (inactive)
Locus YCL029C, strain bik1, stronger effect = lower value
  normalized growth: 0.978 (inactive)
Locus YCL061C, strain MRC1 (second series), stronger effect = lower value
  normalized growth: 1.01 (inactive)
Locus YCL061C, strain MRC1, stronger effect = lower value
  normalized growth: 1.02 (inactive)
Locus YCL069W, strain vba3, stronger effect = lower value
  normalized growth: 1.05 (inactive)
Locus YCR088W, strain abp1, stronger effect = lower value
  normalized growth: 1.04 (inactive)
Locus YDL005C, strain med2, stronger effect = lower value
  normalized growth: 1.05 (inactive)
Locus YDL035C, strain GPR1, stronger effect = lower value
  normalized growth: 0.864 (inactive)
Locus YDL040C, strain nat1, stronger effect = lower value
  normalized growth: 1.02 (inactive)
Locus YDL074C, strain BRE1, stronger effect = lower value
  normalized growth: 0.694 (active)
Locus YDL101C, strain DUN1, stronger effect = lower value
  normalized growth: 0.926 (inactive)
Locus YDL134C, strain PPH21, stronger effect = lower value
  normalized growth: 0.9 (inactive)
Locus YDL185W, strain tfp1, stronger effect = lower value
  normalized growth: 0.978 (inactive)
Locus YDL192W, strain arf1, stronger effect = lower value
  normalized growth: 0.977 (inactive)
Locus YDR001C, strain nth1, stronger effect = lower value
  normalized growth: 1.03 (inactive)
Locus YDR069C, strain doa4, stronger effect = lower value
  normalized growth: 1.02 (inactive)
Locus YDR101C, strain arx1, stronger effect = lower value
  normalized growth: 0.929 (inactive)
Locus YDR137W, strain rgp1, stronger effect = lower value
  normalized growth: 1.1 (inactive)
Locus YDR150W, strain NUM1, stronger effect = lower value
  normalized growth: 0.965 (inactive)
Locus YDR159W, strain sac3, stronger effect = lower value
  normalized growth: 1.03 (inactive)
Locus YDR162C, strain NBP2, stronger effect = lower value
  normalized growth: 0.802 (active)
Locus YDR195W, strain ref2
  normalized growth: 1.07 (inactive)
Locus YDR297W, strain sur2, stronger effect = lower value
  normalized growth: 1.02 (inactive)
Locus YDR318W, strain mcm21, stronger effect = lower value
  normalized growth: 0.947 (inactive)
Locus YDR334W, strain swr1, stronger effect = lower value
  normalized growth: 1.03 (inactive)
Locus YDR335W, strain msn5, stronger effect = lower value
  normalized growth: 1.06 (inactive)
Locus YDR388W, stronger effect = lower value
  normalized growth: 0.814 (active)
Locus YDR392W, strain spt3, stronger effect = lower value
  normalized growth: 0.934 (inactive)
Locus YDR502C, strain sam2, stronger effect = lower value
  normalized growth: 0.914 (active)
Locus YEL003W, strain gim4, stronger effect = lower value
  normalized growth: 1.04 (inactive)
Locus YEL037C, strain rad23, stronger effect = lower value
  normalized growth: 1.03 (inactive)
Locus YEL061C, strain CIN8 (second series), stronger effect = lower value
  normalized growth: 1.03 (inactive)
Locus YEL061C, strain CIN8, stronger effect = lower value
  normalized growth: 0.973 (inactive)
Locus YER002W, strain NOP16, stronger effect = lower value
  normalized growth: 1.02 (inactive)
Locus YER015W, strain faa2, stronger effect = lower value
  normalized growth: 1.01 (inactive)
Locus YER016W, strain bim1, stronger effect = lower value
  normalized growth: 1.02 (inactive)
Locus YER110C, stronger effect = lower value
  normalized growth: 0.96 (inactive)
Locus YER111C, strain swi4, stronger effect = lower value
  normalized growth: 1.06 (inactive)
Locus YER155C, strain BEM2 (second series), stronger effect = lower value
  normalized growth: 0.884 (inactive)
Locus YER155C, strain BEM2, stronger effect = lower value
  normalized growth: 1.02 (inactive)
Locus YER167W, strain BCK2, stronger effect = lower value
  normalized growth: 0.958 (inactive)
Locus YFR010W, strain ubp6, stronger effect = lower value
  normalized growth: 0.998 (inactive)
Locus YGL078C, strain dbp3, stronger effect = lower value
  normalized growth: 0.978 (inactive)
Locus YGL086W, strain mad1, stronger effect = lower value
  normalized growth: 0.903 (active)
Locus YGL167C, strain pmr1, stronger effect = lower value
  normalized growth: 1.04 (inactive)
Locus YGL173C, strain kem1, stronger effect = lower value
  normalized growth: 1.01 (inactive)
Locus YGL227W, strain vid30, stronger effect = lower value
  normalized growth: 1.03 (inactive)
Locus YGL240W, strain doc1, stronger effect = lower value
  normalized growth: 0.99 (inactive)
Locus YGL248W, strain PDE1, stronger effect = lower value
  normalized growth: 0.849 (active)
Locus YGL253W, strain hxk2, stronger effect = lower value
  normalized growth: 1.05 (inactive)
Locus YGR078C, strain PAC10, stronger effect = lower value
  normalized growth: 0.786 (active) and 0.987 (inactive)
Locus YGR135W, strain pre9, stronger effect = lower value
  normalized growth: 0.849 (active)
Locus YGR229C, strain SMI1, stronger effect = lower value
  normalized growth: 0.434 (active)
Locus YGR252W, strain gcn5, stronger effect = lower value
  normalized growth: 0.734 (active)
Locus YHR013C, strain ard1, stronger effect = lower value
  normalized growth: 1.03 (inactive)
Locus YHR027C, strain rpn1, stronger effect = lower value
  normalized growth: 1 (inactive)
Locus YHR030C, strain SLT2, stronger effect = lower value
  normalized growth: 0.771 (active) and 0.959 (inactive)
Locus YHR079C, strain IRE1 (second series), stronger effect = lower value
  normalized growth: 0.972 (inactive)
Locus YHR079C, strain IRE1, stronger effect = lower value
  normalized growth: 0.998 (inactive)
Locus YHR094C, strain hxt1, stronger effect = lower value
  normalized growth: 0.987 (inactive)
Locus YHR129C, strain ARP1, stronger effect = lower value
  normalized growth: 0.949 (inactive)
Locus YHR142W, strain chs7, stronger effect = lower value
  normalized growth: 1.04 (inactive)
Locus YHR200W, strain rpn10, stronger effect = lower value
  normalized growth: 0.975 (inactive)
Locus YIL066C, strain RNR3, stronger effect = lower value
  normalized growth: 0.809 (active)
Locus YIL073C, strain SPO22, stronger effect = lower value
  normalized growth: 1.3 (inactive)
Locus YIL125W, strain kgd1, stronger effect = lower value
  normalized growth: 0.991 (inactive)
Locus YIR030C, strain dcg1, stronger effect = lower value
  normalized growth: 0.98 (inactive)
Locus YJL092W, strain hpr5, stronger effect = lower value
  normalized growth: 1.01 (inactive)
Locus YJL095W, strain BCK1 (second series), stronger effect = lower value
  normalized growth: 1 (inactive)
Locus YJL095W, strain BCK1, stronger effect = lower value
  normalized growth: 0.587 (active) and 0.983 (inactive)
Locus YJL115W, strain asf1, stronger effect = lower value
  normalized growth: 1.04 (inactive)
Locus YJL129C, strain trk1, stronger effect = lower value
  normalized growth: 1.06 (inactive)
Locus YJL134W, strain LCB3, stronger effect = lower value
  normalized growth: 0.988 (inactive)
Locus YJL154C, strain vps35, stronger effect = lower value
  normalized growth: 1.04 (inactive)
Locus YJL164C, strain tpk1, stronger effect = lower value
  normalized growth: 1.01 (inactive)
Locus YJL166W, strain qcr8, stronger effect = lower value
  normalized growth: 1.01 (inactive)
Locus YJL168C, strain set2, stronger effect = lower value
  normalized growth: 0.989 (inactive)
Locus YJL187C, strain SWE1 (second series), stronger effect = lower value
  normalized growth: 0.801 (active)
Locus YJL187C, strain SWE1, stronger effect = lower value
  normalized growth: 1.03 (inactive)
Locus YJR043C, strain POL32, stronger effect = lower value
  normalized growth: 0.996 (inactive)
Locus YJR066W, strain TOR1, stronger effect = lower value
  normalized growth: 0.948 (inactive)
